Structures are written as SMILES. “And” between values parts separate entries of the source, which are not always exact repeats. Equal values may be shown once. About 79,000 compounds went through this panel and 15% of them were active in at least one assay; those are over-represented in the sample as a whole. A structure can be active in one record and inactive in another. The source made the active and inactive calls. No stated cut-off is given here; in the data, active means growth inhibition above about 70%; inactive means the rest.

Here are results for seven molecules from PubChem BioAssay (NCI).

A short description of assay [1]: NCI Yeast Anticancer Drug Screen. Data for the rad50 strain (AID 155).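 Further: 0% = growth of vehicle-only cultures of the same strain.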 Conditions: S. cerevisiae rad50 strain growth inhibition, stronger effect = higher value. An outline of the steps:
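Vehicle-treated cultures provide the reference for the growth inhibition reported for compound-exposed, repair-deficient yeast.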

Assay [2] in a line: NCI Yeast Anticancer Drug Screen. Data for the mec2-1 strain (AID 157). As to conditions: S. cerevisiae mec2-1 strain, stronger effect = higher value. An outline of the steps:
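mec2-1 yeast strain, carrying an alteration in DNA damage repair or cell cycle control, was exposed to compounds; growth inhibition was measured relative to vehicle-treated controls.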

A short description of assay [3]: NCI Yeast Anticancer Drug Screen. Data for the sgs1 mgt1 strain (AID 161).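 Further: 0% = growth of cultures given vehicle only.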 As to conditions: S. cerevisiae sgs1 mgt1 strain, stronger effect = higher value. An outline of the steps: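 Yeast cells carrying a defined DNA-repair defect were exposed to test compounds. Growth inhibition was measured relative to vehicle-treated controls.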
Assay [4] in a line: NCI Yeast Anticancer Drug Screen. Data for the cln2 rad14 strain (AID 165).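 Further: 0% = growth equal to vehicle treated cultures.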 Conditions: S. cerevisiae cln2 rad14 strain, stronger effect = higher value. An outline of the steps: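 Yeast carrying cln2 and rad14 alterations (cell cycle control and DNA damage repair) were exposed to compounds. Growth inhibition was measured against vehicle-treated controls.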
Assay [5] is described as follows: NCI Yeast Anticancer Drug Screen. Data for the bub3 strain (AID 167). As to conditions: S. cerevisiae bub3 mutant strain, stronger effect = higher value. The procedure, abridged:
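Mutant yeast screening strain plus compound; vehicle-treated cultures serve as the 0% inhibition reference.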

Assay [6] can be described thus: NCI Yeast Anticancer Drug Screen. Data for the mlh1 rad18 strain (AID 175). As to conditions: S. cerevisiae mlh1 rad18 strain growth inhibition, stronger effect = higher value. The procedure, abridged:
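Growth inhibition of the yeast strain was measured after compound exposure and expressed relative to vehicle-treated controls. The strain carries defined defects in DNA damage repair.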

The mark [7] stands for this setting: at 5.0 µM (retest, dose inferred, filed as 0.5).
Where [8] appears, read: at 50.0 µM (retest, dose inferred, filed as 5.0).

With `COc1ccc2c(c1)c[n+](C)c1c3cc(OC)c(OC)cc3ccc21`, the growth inhibition was 17% (inactive) in assay [1] (setting [7]); 23% (inactive) in assay [1] (setting [8]); 5.2% (inactive) and 37.6% (inactive) in assay [1] (at 50.0 µM); 23% (inactive) in assay [2] (setting [7]); 20% (inactive) in assay [2] (setting [8]); 2.8% (inactive) and 35.4% (inactive) in assay [2] (at 50.0 µM). Besides, the growth inhibition was -21% (inactive) in assay [3] (setting [7]); 47% (inactive) in assay [3] (setting [8]); 43.2% (inactive) and 48.9% (inactive) in assay [3] (at 50.0 µM); -12% (inactive) in assay [4] (setting [7]); -8% (inactive) in assay [4] (setting [8]); 34.6% (inactive) and 13.8% (inactive) in assay [4] (at 50.0 µM). Also, the growth inhibition in assay [5] (setting [7]) is 8% (inactive); in assay [5] (setting [8]) it was 61% (inactive); in assay [5] (at 50.0 µM), 25.9% (inactive) and 19.1% (inactive); in assay [6] (setting [7]), 16% (inactive); in assay [6] (setting [8]), 19% (inactive); in assay [6] (at 50.0 µM), -19.9% (inactive) and 32.5% (inactive).

With `O=S(O)CCCCSSCC(O)C(O)CSSCCCCS(=O)O` (stereo unspecified), the growth inhibition in assay [1] (setting [7]) was -7% (inactive); in assay [1] (setting [8]) it was 21% (inactive); in assay [1] (at 50.0 µM), 49.4% (inactive); in assay [2] (setting [7]) it was 12% (inactive); in assay [2] (setting [8]) it was 44% (inactive); in assay [2] (at 50.0 µM), 56.1% (inactive). For the same molecule, the growth inhibition in assay [3] (setting [7]) is 6% (inactive); in assay [3] (setting [8]), 50% (inactive); in assay [3] (at 50.0 µM), 78.8% (active); in assay [4] (setting [7]), -10% (inactive); in assay [4] (setting [8]) it was 24% (inactive); in assay [4] (at 50.0 µM), 37% (inactive). For the same molecule, the growth inhibition was 3% (inactive) in assay [5] (setting [7]); 55% (inactive) in assay [5] (setting [8]); 57.5% (inactive) in assay [5] (at 50.0 µM); 3% (inactive) in assay [6] (setting [7]); 33% (inactive) in assay [6] (setting [8]); 73% (active) in assay [6] (at 50.0 µM).

Consider `O=C1C(CN(Cc2ccccc2)Cc2ccccc2)CCCC1CN(Cc1ccccc1)Cc1ccccc1` (stereo unspecified), for which the growth inhibition in assay [1] (setting [7]) was 4% (inactive); in assay [1] (setting [8]), 17% (inactive); in assay [1] (at 50.0 µM), 90.6% (active) and -1.45% (inactive); in assay [2] (setting [7]) it was -3% (inactive); in assay [2] (setting [8]), 22% (inactive); in assay [2] (at 50.0 µM), 73% (active) and 25.6% (inactive). Also, the growth inhibition was 4% (inactive) in assay [3] (setting [7]); 46% (inactive) in assay [3] (setting [8]); 72.7% (active) and 21.9% (inactive) in assay [3] (at 50.0 µM); -20% (inactive) in assay [4] (setting [7]); 7% (inactive) in assay [4] (setting [8]); 23.6% (inactive) and 67.8% (inactive) in assay [4] (at 50.0 µM). In addition, the growth inhibition in assay [5] (setting [7]) was -16% (inactive); in assay [5] (setting [8]), 47% (inactive); in assay [5] (at 50.0 µM), 83.2% (active) and 21.4% (inactive); in assay [6] (setting [7]) it was -3% (inactive); in assay [6] (setting [8]) it was 58% (inactive); in assay [6] (at 50.0 µM) it was 80.8% (active) and 14.2% (inactive).

For the molecule `CCOC(=O)c1ccc(NCc2ccc3ccccc3n2)cc1`, the growth inhibition in assay [1] (setting [7]) was -3% (inactive); in assay [1] (setting [8]), 15% (inactive); in assay [1] (at 50.0 µM) it was 71.6% (active); in assay [2] (setting [7]), -11% (inactive); in assay [2] (setting [8]) it was 14% (inactive); in assay [2] (at 50.0 µM), 51.5% (inactive). Moreover, the growth inhibition in assay [3] (setting [7]) was -28% (inactive); in assay [3] (setting [8]), 44% (inactive); in assay [3] (at 50.0 µM), 79.4% (active); in assay [4] (setting [7]) it was -6% (inactive); in assay [4] (setting [8]), 4% (inactive); in assay [4] (at 50.0 µM) it was 19.1% (inactive). Moreover, the growth inhibition is 11% (inactive) in assay [5] (setting [7]); 55% (inactive) in assay [5] (setting [8]); -11.1% (inactive) in assay [5] (at 50.0 µM); -2% (inactive) in assay [6] (setting [7]); 57% (inactive) in assay [6] (setting [8]); 74.3% (active) in assay [6] (at 50.0 µM).

On to `Nc1ncnc2c(C3OC(CO)C(O)C3O)scc12` (stereo unspecified), for which the growth inhibition in assay [1] (setting [7]) is 12% (inactive); in assay [1] (setting [8]) it was 36% (inactive); in assay [1] (at 50.0 µM), 15.8% (inactive); in assay [2] (setting [7]), 12% (inactive); in assay [2] (setting [8]) it was 40% (inactive); in assay [2] (at 50.0 µM), 26.4% (inactive). Also, the growth inhibition in assay [3] (setting [7]) is 7% (inactive); in assay [3] (setting [8]) it was 42% (inactive); in assay [3] (at 50.0 µM), 39.4% (inactive); in assay [4] (setting [7]), 21% (inactive); in assay [4] (setting [8]) it was 5% (inactive); in assay [4] (at 50.0 µM), 30.9% (inactive). Also, the growth inhibition was -21% (inactive) in assay [5] (setting [7]); 30% (inactive) in assay [5] (setting [8]); 47.6% (inactive) in assay [5] (at 50.0 µM); 14% (inactive) in assay [6] (setting [7]); 63% (inactive) in assay [6] (setting [8]); 39.4% (inactive) in assay [6] (at 50.0 µM).

Regarding `O=S(c1cc(Br)ccc1O)c1cc(Br)ccc1O`, the growth inhibition in assay [1] (setting [7]) is 31% (inactive); in assay [1] (setting [8]), 99% (active); in assay [1] (at 50.0 µM), 99.3% (active); in assay [2] (setting [7]) it was 49% (inactive); in assay [2] (setting [8]), 100% (active); in assay [2] (at 50.0 µM), 99.7% (active). Also, the growth inhibition in assay [3] (setting [7]) is 69% (inactive); in assay [3] (setting [8]) it was 99% (active); in assay [3] (at 50.0 µM), 99% (active); in assay [4] (setting [7]) it was 39% (inactive); in assay [4] (setting [8]) it was 99% (active); in assay [4] (at 50.0 µM) it was 99.3% (active). Besides, the growth inhibition was 23% (inactive) in assay [5] (setting [7]); 99% (active) in assay [5] (setting [8]); 99.3% (active) in assay [5] (at 50.0 µM); 80% (active) in assay [6] (setting [7]); 100% (active) in assay [6] (setting [8]); 99.5% (active) in assay [6] (at 50.0 µM).

Take `CCC1=C(C)/C(=C/c2[nH]c(C)c(CC)c2C)N=C1C`: the growth inhibition in assay [1] (setting [7]) is -3% (inactive) and -5% (inactive); in assay [1] (setting [8]) it was 20% (inactive) and -58% (inactive); in assay [1] (at 50.0 µM), 61.1% (inactive) and 33% (inactive); in assay [2] (setting [7]) it was 6% (inactive) and 0% (inactive); in assay [2] (setting [8]), 48% (inactive) and 53% (inactive); in assay [2] (at 50.0 µM), 66.5% (inactive) and -2.85% (inactive). Moreover, the growth inhibition in assay [3] (setting [7]) was 0% (inactive) and -2% (inactive); in assay [3] (setting [8]), 51% (inactive) and 32% (inactive); in assay [3] (at 50.0 µM) it was 76.2% (active) and 78.1% (active); in assay [4] (setting [7]) it was -12% (inactive) and -15% (inactive); in assay [4] (setting [8]), 31% (inactive) and 6% (inactive); in assay [4] (at 50.0 µM), 18.6% (inactive) and -57.5% (inactive). Also, the growth inhibition in assay [5] (setting [7]) was 26% (inactive) and 5% (inactive); in assay [5] (setting [8]), 45% (inactive) and 33% (inactive); in assay [5] (at 50.0 µM), 31.2% (inactive) and 22.6% (inactive); in assay [6] (setting [7]), -7% (inactive) and 4% (inactive); in assay [6] (setting [8]), 61% (inactive) and 48% (inactive); in assay [6] (at 50.0 µM), 60.5% (inactive) and 21.7% (inactive).
